Drawing on PubChem BioAssay (NCATS), this text covers Potency and outcome for 9 compounds.

Results filed as inconclusive are left out. Where a call stands in place of a potency, no number is given. Activity calls are given as the source filed them. Calls come from the whole dose curve; as a rule, active = well fitted curve in the direction sought with a large enough effect; inconclusive = small, poorly fitted or top-dose-only effect, or another doubt; inactive = no such curve, though single readings can be large; an effect the other way counts as inactive or inconclusive.

The nature of the first assay: qHTS of pediatric cancer cell lines to identify multiple opportunities for drug repurposing: Confirmatory screen for NB-EBc1 cells (AID 1347115).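 Note: cells exposed to compound for 48 h before the viability read; nearly all actives have a fitted effect of over 45% in size.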 Note: potency is the fitted concentration of half-maximal effect. Particulars: NB-EBc1 neuroblastoma cells, viability (cytotoxicity); series mostly up to 45.9 µM. In outline: (§1)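 Cells (500-1,000/well) in growth media were settled 5 h at 37 degrees C, then given compounds for 48 h. Viability was read as CellTiter-Glo luminescence. Primary runs used MIPE at 11 points (0.78 nM-46 µM) and NPC at 8 points (0.59 nM-46 µM); follow-ups used 11 points.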
Background: Quantitative high-throughput screening tests each substance at several concentrations.
As to `O=P1(N(CCCl)CCCl)NCCCO1` (stereo not drawn), the Potency result was “inactive”.

`O=C(O)CCCc1ccc(N(CCCl)CCCl)cc1`: the Potency is 9.27 µM (active).

As for `C[C@](O)(CS(=O)(=O)c1ccc(F)cc1)C(=O)Nc1ccc(C#N)c(C(F)(F)F)c1`, the Potency entry was “inactive”.

In the case of `C[C@]12CCC(=O)C=C1CC[C@@H]1[C@@H]2CC[C@@]2(C)[C@H]1CC[C@]2(C)O`, the Potency entry was “inactive”.

As to `CCCN(CCC)C(=O)Cc1c(-c2ccc(Cl)cc2)nc2ccc(Cl)cn12`, the Potency result was “inactive”.

On to `CCOP(=S)(OCC)Oc1ccc2c(C)c(Cl)c(=O)oc2c1`, for which the Potency result was “inactive”.

The next assay in a line: qHTS of pediatric cancer cell lines to identify multiple opportunities for drug repurposing: Confirmatory screen for SJ-GBM2 cells (AID 1347116). Note: nearly all actives have a fitted effect of over 60% in size. Particulars: SJ-GBM2 glioblastoma cells, viability; series mostly up to 45.9 µM. In outline:
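Viability measured as metabolically active cells via CellTiter-Glo luminescence following 48 hours of compound exposure, 11-point dilutions in confirmatory testing. 500-1,000 cells/well plated 5 hours before dosing; controls were DMSO and 2.3 µM bortezomib.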
In the case of `C[C@](O)(CS(=O)(=O)c1ccc(F)cc1)C(=O)Nc1ccc(C#N)c(C(F)(F)F)c1`, the compound was classed as inactive.

`C[C@]12CCC(=O)C=C1CC[C@@H]1[C@@H]2CC[C@@]2(C)[C@H]1CC[C@]2(C)O`: the compound was called inactive.

Turning to `CCCN(CCC)C(=O)Cc1c(-c2ccc(Cl)cc2)nc2ccc(Cl)cn12`, the result was inactive.

On to `CCOP(=S)(OCC)Oc1ccc2c(C)c(Cl)c(=O)oc2c1`, for which the result was inactive.

On to `O=C(N/N=C/c1ccc([N+](=O)[O-])o1)c1cc([N+](=O)[O-])cc([N+](=O)[O-])c1O`, for which the call was inactive.

A further assay in a line: qHTS of pediatric cancer cell lines to identify multiple opportunities for drug repurposing: Confirmatory screen for BT-37 cells (AID 1347117). Note: nearly all actives have a fitted effect of over 55% in size. Note: potency is the fitted concentration of half-maximal effect. Particulars: BT-37 pediatric cancer cells, viability; series mostly up to 45.9 µM. Summed up: as §1
Regarding `O=P1(N(CCCl)CCCl)NCCCO1` (stereo not drawn), the Potency result was “inactive”.

Turning to `CC(NC(C)(C)C)C(=O)c1cccc(Cl)c1` (stereo not drawn), the Potency was 23.3 µM (active).

As for `C[C@](O)(CS(=O)(=O)c1ccc(F)cc1)C(=O)Nc1ccc(C#N)c(C(F)(F)F)c1`, the Potency result was “inactive”.

Turning to `COc1cccc2c1C(=O)c1c(O)c3c(c(O)c1C2=O)C[C@@](O)(C(=O)CO)CC3OC1CC(N2CCOC(OC)C2)C(O)C(C)O1` (stereo partly drawn), the Potency is 0.0066 µM (active).

For the compound `C[C@]12CCC(=O)C=C1CC[C@@H]1[C@@H]2CC[C@@]2(C)[C@H]1CC[C@]2(C)O`, the Potency result is “inactive”.

`CCCN(CCC)C(=O)Cc1c(-c2ccc(Cl)cc2)nc2ccc(Cl)cn12`: the Potency entry was “inactive”.

Take `O=C(N/N=C/c1ccc([N+](=O)[O-])o1)c1cc([N+](=O)[O-])cc([N+](=O)[O-])c1O`: the Potency result is “inactive”.
